# IEC-6 cytotox = cytotoxicity in IEC-6 intestinal epithelial cells, primary screen, cytotoxicity control for KLF5 inhibitor project, cell-based, luminescence; IEC-6 cytotoxicity, luminescence viability; inhibition, % at 5 µM; 0.78% of 290,000 active; in the data active = inhibition above about 22%;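 also: 0% = plate median of test compound wells and 100% = cytotoxic reference compound wells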
# Ba/F3 V617F tox = reduced viability of JAK2V617F-dependent Ba/F3 cells, primary screen, JAK2V617F inhibitor project, cell-based, Ba/F3 EpoR-JAK2V617F, luminescence | ATP luminescence | inhibition, % at 5.6 µM | 1.1% of 220,000 active;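 active = inhibition above the campaign mean plus 3 SD over all tested compounds, cut at about 24% in these data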;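 also: cytokine-independent growth of Ba/F3 cells driven by EpoR plus mutant JAK2; 0% = DMSO-treated cells and 100% = JAK inhibitor I control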
# BaF3 tox = parental Ba/F3 cell viability inhibition, counter-screen for JAK2V617F inhibitor project, murine pro-B, CellTiter-Glo luminescence; 1.1% of 220,000 active; inhibition, % at 5.6 µM; CellTiter-Glo ATP luminescence;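 active = inhibition above a per-campaign cutoff, the mean inhibition of all tested compounds plus 3 SD, cut at about 27% in these data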;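 also: 0% = DMSO wells and 100% = JAK Inhibitor I control wells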
# KLF5 inh = KLF5 expression inhibitors, primary screen, DLD-1 cells, luminescence | DLD-1 KLF5 promoter-luciferase reporter | inhibition, % at 5 µM | 0.23% of 290,000 active;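 active = inhibition above a per-plate limit of that plate's mean compound inhibition plus 3 SD, cut at about 60% in these data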;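 also: 0% = DMSO wells and 100% = LY294002 at 200 µM; higher means less KLF5 promoter-driven luciferase light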
# APP 5UTR inh = inhibitors of APP translation via 5'UTR reporter, primary screen, APP 5'UTR luciferase, SH-SY5Y cells; SH-SY5Y APP 5'UTR-luciferase reporter, luminescence; inhibition, % at 2 µM; 0.82% of 190,000 active; AID 1285, 2008;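 active = inhibition above a set limit, derived from the sample mean plus 3 SD, cut at about 45% in these data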
# * hit, by the source's call; nt = no result given. Sampled rows, rich in hits. Any-hit rate of the full collection: about 1.9%.
SMILES,IEC-6 cytotox,Ba/F3 V617F tox,BaF3 tox,KLF5 inh,APP 5UTR inh
CCc1ccc(OCCCOc2ccc(C=O)cc2)cc1,-5,1,102*,-48,8
CC(C)CNC(=O)NC(=O)COc1ncnc2sccc12,-2,-3,0,-26,-3
CCOC(=O)c1[nH]c2ccc(OC)cc2c1NC(=O)c1nonc1C,0,3,0,-21,46*
O=C(Nc1nnc(-c2ccc3c(c2)CCCC3)o1)c1c(F)cccc1F,1,-3,61*,-8,-7
OC(COCc1ccco1)CN1CCN(C(c2ccccc2)c2ccccc2)CC1 (centres undefined),7,2,4,-31,-17
N#Cc1c(-c2ccccc2)nc(-c2ccccc2)[nH]c1=O,3,6,7,-12,-1
COc1ccc(S(=O)(=O)Nc2cc(Sc3ncn[nH]3)c(O)c3ccccc23)cc1,13,90*,87*,89*,9
Cc1c(NC(=O)C(C)Sc2ccccc2)c(=O)n(-c2ccccc2)n1C (centres undefined),-5,3,4,-14,58*
O=C(/C=C/Nc1ccc(S(=O)(=O)Nc2cnc3ccccc3n2)cc1)c1ccccc1,-1,-1,52*,-16,nt
COc1ccc(-c2ncncc2-c2csc(C)n2)c(O)c1OC,-2,-2,3,-19,0
CCOC(=O)C(C)Oc1cccc2c(=O)n(CC(=O)NCc3ccc4c(c3)OCO4)ccc12 (centres undefined),18,59*,42*,17,-6
CCOc1ccc(N(CC(=O)Nc2ccc(C)c(C)c2)S(=O)(=O)c2c(C)noc2C)cc1,2,2,2,13,-14
CNC(=S)NNC(=O)c1sccc1OCc1ccc(Cl)cc1Cl,4,0,6,-17,-12
COc1ccc(C(=O)Nc2ccc3ccccc3c2)cc1OC,8,nt,nt,-190,nt
FC(F)Oc1ccc(-c2c[n+]3c(n2-c2ccccc2)CCCCC3)cc1,-2,64*,60*,-10,nt
COc1ccc(N=C(NN)c2ccc3ccccc3n2)cc1,6,-1,1,-30,-33
N=c1c2c(n(Cc3ccc(Cl)cc3)c3c1CCC3)CCC2,6,95*,73*,38,-2
CC[n+]1c(/C=C/c2c[nH]c3ccccc23)ccc2cc(C)ccc21,10,91*,79*,17,-6
COc1ccc2c(c1)c(CC(=O)Nc1nnc(C3CC3)s1)c(C)n2C(=O)c1ccc(Cl)cc1,7,17,38*,-8,nt
COc1ccc(OCc2n(CC(=O)OC3CC(C)CCC3C(C)C)c3ccccc3[n+]2C)cc1 (centres undefined),12,99*,100*,-6,nt
COc1ccc(CCNc2oc(-c3ccccc3OC)nc2C#N)cc1,0,1,3,-21,-2
CCc1ccc(NC(=S)N(CCCN2CCOCC2)Cc2ccco2)cc1,0,-4,3,-17,-9
N#CC[n+]1cc(-c2ccc(Cl)cc2)n2c1CCC2,-2,1,4,0,18
CCn1c(=O)c2ccccc2n2c(SCC(=O)N3CCc4ccccc4C3)nnc12,-3,-2,2,-1,1
CCOc1cccc(/C=N/NC(=S)Nc2cc(S(=O)(=O)N3CCOCC3)ccc2N2CCOCC2)c1O,-1,0,3,-3,54*
SMILES,IEC-6 cytotox,Ba/F3 V617F tox,BaF3 tox,KLF5 inh,APP 5UTR inh
CN1CCN(C(=O)C2=C[C@H](c3csc4ccccc34)C[C@H](OCCCCO)O2)CC1,0,-2,9,-1,5
Cc1ccccc1OCCN1C(=O)C(=O)c2cccc(C)c21,10,2,9,-23,nt
N/C(=N\NC(=O)c1sccc1OCc1ccc(Cl)cc1Cl)c1ccccn1,5,-1,2,-14,62*
CCN(CC)c1ccc2cc(NC(=O)CCC(=O)O)c(=O)oc2c1,2,-2,0,41,52*
COc1ccc(-c2c[n+]3c(n2-c2ccccc2)CCCCC3)cc1,17,76*,64*,6,-1
NS(=O)(=O)c1cccc(NC(=O)CC23CC4CC(C2)CC(CC(=O)Nc2cccc(S(N)(=O)=O)c2)(C4)C3)c1,0,nt,nt,-24,nt
O=Nc1ccc(O)c2ncccc12,19,99*,103*,10,nt
CC(=O)N(C)c1ccc(OCC(O)Cn2c(C)nc3ccccc32)cc1 (centres undefined),4,29*,42*,-47,4
Cc1cccc[n+]1CC(=O)/C=C1\N(C)c2ccccc2C1(C)C,0,91*,67*,-2,-4
Cc1cc(=O)[nH]c(N/N=C/c2ccccn2)n1,2,10,2,-33,65*
Cc1ccc2[nH]c3c(=O)n(CCN4CCOCC4)cnc3c2c1,3,1,-5,-33,12
COc1cc(OC)cc(C(=O)N/N=C/c2ccc(OC)c(COc3ccc4ccccc4c3)c2)c1,5,2,5,4,56*
O=C(Nc1scc(-c2cccs2)c1C(=O)O)c1cccs1,-2,1,1,-47,-25
CCc1ccc(/C=N/NC(=O)c2cc(-c3ccncc3)nc3ccccc23)s1,9,-4,6,2,91*
CCn1c(=O)n(CC(=O)NC2CCCC(C)C2C)c(=O)c2ccccc21 (centres undefined),5,1,2,-9,-3
COc1ccc(-c2c(=O)n(OC)c3ccccc3[n+]2[O-])cc1OC,7,nt,nt,-62,nt
Cc1c(C(=O)NCc2ccc3c(c2)OCO3)oc2ccc(Br)cc12,-1,-5,0,-9,8
COc1cc([C@@H]2C[C@H]3CN(c4ccccc4)C(=O)[C@]34CCCN24)cc(OC)c1OC,-6,0,4,-37,-1
Cc1ccccc1C(=O)NNC(=O)C1CCCN(c2ncccn2)C1 (centres undefined),-10,-1,6,11,6
O=C(Nc1cccc(C(=O)Nc2ccc(Cl)cn2)c1)c1ccccc1,8,nt,nt,-30,nt
COc1ccccc1NC(=O)CSc1ncn(-c2ccccc2)n1,13,-3,2,-15,-4
COc1ccc(NC(=O)n2ncc3c(C)cccc32)cc1OC,0,nt,nt,-117,nt
COc1ccc(NCc2ccc([N+](=O)[O-])s2)cc1,-7,-2,5,-30,49*
O=C(Oc1ccc2c(c1)OCO2)c1cc2c(s1)CCC2,-4,2,3,-14,56*
C[n+]1cc(-c2ccccc2)n2c1CCCCC2,1,65*,64*,-33,-8

# Screening data deposited in PubChem by several laboratories.
